# Measurements reported in PubChem BioAssay (NCATS).
# Results filed as inconclusive are left out. Activity calls are given as the source filed them. Calls come from the whole dose curve; as a rule, active = well fitted inhibition curve with a large enough effect; inconclusive = small, poorly fitted or top-dose-only effect; inactive = flat fitted curve, though single readings scatter.
# Test: P-glycoprotein substrates identified in KB-8-5-11 adenocarcinoma cell line, qHTS therapeutic library screen (AID 1346987); note: nearly all actives have a fitted effect of over 65% in size
# Conditions: KB-8-5-11 (P-gp overexpressing) viability, CellTiter-Glo, 72 h; series mostly up to 44.5 µM; activity change, negative = cytotoxicity: at the top concentration
# How it was run: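 Compounds are pinned in dose-response onto KB-8-5-11 cells (500 cells/well, colchicine-free medium) and left 72 h at 37 degree C. CellTiter-Glo luminescence then yields AC50 values.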
# % is set by controls: 0 for no effect and ±100 for the full control effect; potency is the fitted concentration of half-maximal effect.
SMILES,Potency,"activity change, negative = cytotoxicity",outcome
CC[C@]1(O)CC2CN(CCc3c([nH]c4ccccc34)[C@@](C(=O)OC)(c3cc4c(cc3OC)N(C=O)[C@H]3[C@@](O)(C(=O)OC)[C@H](OC(C)=O)[C@]5(CC)C=CCN6CC[C@]43[C@@H]65)C2)C1 (stereo partly drawn),2.27 µM (active),–,–
Cc1cc2c(c(=O)[nH]1)OC(C(O)CC(C)C)O2 (stereo not drawn),–,-3.87% (inactive),–
CC1(C)CCCC2(C)C1CC(=O)C13CC(CCC12)C(O)(CO)C3 (stereo not drawn),–,-21.3% (inactive),–
CC[C@@H](N)CNc1ccnc(-c2cc(-c3cnn(C)c3)ccc2O)n1,5.17 µM (active),–,–
CC(C)c1cc(C(=O)N2CC[C@@H](NC(=O)C3CC3)C2)n[nH]1,–,-0.389% (inactive),–
C[C@@H]1C[C@@H]([C@@H](O)C(C)(C)O)O[C@H]2C[C@@]3(C)C(=C12)C[C@H](O)[C@H]1[C@@]2(C)CCC(=O)C(C)(C)C2CC[C@@]13C (stereo partly drawn),–,-6.6% [at 17.3 µM] (inactive),–
OC[C@H]1O[C@@H](O[C@H]2[C@H](OCc3ccccc3)O[C@H](CO[C@@H]3OC[C@@H](O)[C@H](O)[C@H]3O)[C@@H](O)[C@@H]2O)[C@H](O)[C@@H](O)[C@@H]1O,–,1.87% [at 17.3 µM] (inactive),–
OC/C=C/C=C/[C@H]1Cc2cc(O)cc(O)c2O1,–,–,inactive
CON(C)C(=O)[C@H](O)[C@H](Cc1ccccc1)NC(=O)c1cc2cc(Cl)ccc2[nH]1,–,-6.38% (inactive),–
c1ccc(-c2csc(N3CCOCC3)n2)cc1,–,–,inactive
CC(=O)N1CCc2ccc(O)c(OC3OC(COC4OCC(O)(CO)C4O)C(O)C(O)C3O)c2C1Cc1ccc(O)cc1 (stereo not drawn),–,–,inactive [at 17.3 µM]
CC(=O)C=C=C1C(C)(C)CC(O[C@@H]2O[C@H](CO)[C@@H](O)[C@H](O)[C@H]2O)CC1(C)O (stereo partly drawn),–,8.5% (inactive),–
CC1=CC(=O)CC(C)(CO)C1(O)/C=C/C(C)O[C@@H]1O[C@H](CO)[C@@H](O)[C@H](O)[C@H]1O (stereo partly drawn),–,3.58% [at 17.3 µM] (inactive),–
O=C(O)/C=C/c1ccc(-c2ccc(O)c(C34CC5CC(CC(C5)C3)C4)c2)cc1,0.58 µM (active),–,–
C/C=C(/COC(=O)/C(C)=C/C)C(=O)OC(CC)c1ccc(OC)c(OC)c1 (stereo not drawn),–,–,inactive
C=C1CCCC2(C)CC3(OC)OC(=O)C(C)=C3CC12 (stereo not drawn),–,-1.64% (inactive),–
CC(=O)OC[C@@]12C(=O)C[C@@H](C)[C@]3(C[C@@H](c4ccoc4)O[C@H]3OC(C)=O)[C@H]1CCC[C@]21CO1,–,-18.7% [at 17.3 µM] (inactive),–
Cc1c(NC(=O)c2cc(C(N)=O)nc3cc(F)ccc23)c(C(F)(F)F)nn1Cc1ccc(C#N)cc1,–,-6.76% [at 17.3 µM] (inactive),–
CN(C)c1nc(NC2CCC(NC(=O)c3ccc(F)c(F)c3)CC2)nc2ccccc12 (stereo not drawn),20.6 µM (active),–,–
CC1=CCC2C(C)(C)CCC[C@]2(C)[C@@]12CC[C@](C)(CC(=O)O)O2 (stereo partly drawn),–,-8.53% (inactive),–
CCOc1cc(C(=O)N2CCC(N3CCN(C)CC3)CC2)ccc1Nc1ncc2c(n1)N(C1CCCC1)c1ccccc1C(=O)N2C,13 µM (active),–,–
CCNC(=O)C1OC(n2cnc3c(N)nc(NCCc4ccc(CCC(=O)O)cc4)nc32)C(O)C1O (stereo not drawn),–,-5.42% (inactive),–
COc1ncc(Nc2ncc([C@@H](C)N3CCN(S(C)(=O)=O)CC3)cc2-c2nc(C)nc(N)n2)cc1F,6.51 µM (active),–,–
Cc1ccc(NC(=O)Nc2cc(C(F)(F)F)ccc2F)cc1Nc1ccc2c(c1)NC(=O)/C2=C\c1ccc[nH]1,13 µM (active),–,–
Cc1[nH]nc(C(F)(F)F)c1Cc1sc2c(c1C(=O)N1C[C@](C)(O)CO1)c(=O)n(C)c(=O)n2C(C)C,–,7.5% (inactive),–
C/C=C/C=C/C(O)=C1\C(=O)[C@]2(C)C3C(C(=O)CC/C=C/C)=C(O)C4(C)C1[C@]1(C)O[C@@]4(O)[C@@]3(C)O[C@@]12O,–,-6.58% [at 17.3 µM] (inactive),–
CC1=C(CCC(C)CC(=O)O)[C@@]2(C)CCCC(C)(C)C2CC1=O (stereo partly drawn),–,-2.03% (inactive),–
O=C(Nc1nc2ccccc2n1CCc1ccccc1)c1ccccc1,–,-9.76% (inactive),–
